Experimental data: PubChem BioAssay (NCI)
Values joined by “and” are separate entries in the source; they are usually repeats but may differ in a detail not shown here. Identical values can stand only once. Compounds without any hit were thinned out: in the full panel of roughly 83,000, 20% have a hit.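 Single-dose data. Exposure time 48 hours. Values below 10 considered active.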 Values without a mark were called inactive. Active and inactive are the calls of the source.

test system: MDA-MB-468 breast; test: NCI-60 one-dose screen, 48 h (100 = growth as untreated, 0 = no growth, -100 = all killed); settings: 10 µM unless noted

Compound | growth
O=C(/C=C\c1cccc([N+](=O)[O-])c1)/C=C/c1cccc([N+](=O)[O-])c1 | 91.4%
O=C(O)c1ccccc1Cc1ccc2c(c1)CCCC2 | 99.6%
C#Cc1cccc(NC(=O)c2cccc(NC(=O)CCl)c2)c1 | -52.7% [8.25 µM] (active)
O=C(CCCCCCCC(=O)N1CCCCC1)N1CCCCC1 | 105%
S=C1CCCC(=S)N1 | 100%
Nc1nc(=S)ss1 | 101%
COc1ccc(NC(=O)CSc2nc(-c3ccc(OC)c(OC)c3)cc(-c3cc(OC)c(OC)c(OC)c3)n2)cc1 | 110%
C[C@@H](C[C@H](CC1CC1)c1ccccc1)c1ccc2ccccc2c1 | 101%
COc1ccc(/C=N/NC(=O)Cn2c(-c3ccc(S(C)(=O)=O)cc3)nc3ccccc32)cc1 | 98.3%
CO[C@H]1CC(O[C@@H]2/C(C)=C/C[C@@H]3C[C@@H](C[C@]4(CC[C@H](C)[C@@H](C5CCCCC5)O4)O3)OC(=O)[C@@H]3C=C(C)/C(=N/O)[C@H]4OC/C(=C\C=C\[C@@H]2C)[C@]43O)O[C@@H](C)C1O (stereo partly specified) | -87% (active)
CN(C)CCCCC(C(=O)CBr)(c1ccccc1)c1ccccc1 | -53.1% (active)
COc1ccc(NC(=O)c2sc3nc(C)c(C(=O)c4ccc(OC)cc4)cc3c2N)cc1 | 13.2%
O=[N+]([O-])c1ccc(N/N=C/c2c(O)ccc3ccccc23)nc1 | 36.9%
CC1=C/C(=C(\c2ccc(N(C)C)cc2)c2ccc([N+](C)(C)C)cc2)C=CC1=[N+](C)C | 70.6%
CNS(=O)(=O)Oc1ccc(-c2sc3cc(OS(=O)(=O)NC)ccc3c2C(=O)c2ccc(OCCN3CCCCC3)cc2)cc1 | 63.1%
CCCCn1c(-c2ccc(O)cc2)cn2c3c(=O)[nH]c(=O)n(C)c3nc12 | 43.4%
Nc1nccc(OCCO)n1 | 107%
Cc1ccc(-c2cc(-c3ccc(Cl)cc3)nc(NC(=O)c3cccnc3)n2)cc1 | 106%

Compound | growth
NS(=O)(=O)c1ccc(Nc2nc(O)c(/C=C3\C=Nc4ccccc43)s2)cc1 | 104%
CC[n+]1c(/C=C/c2ccc(N3CCCC3)cc2)cccc1/C=C/c1ccc(N2CCCC2)cc1 | -85.8% (active)
COc1ccc(-c2cc(Cc3cccs3)c(=O)n(Cn3ccc4ccccc43)n2)cc1 | 110%
Cc1nc2sc(C(=O)Nc3ccccc3)c(N)c2cc1C(=O)c1ccc(C(F)(F)F)cc1 | 107%
C=C(CNCCc1ccc(O)cc1)[C@@H]1CC[C@]2(COC3CCCCO3)CC[C@]3(C)[C@H](CC[C@@H]4[C@@]5(C)CCC(NCCO)C(C)(C)[C@@H]5CC[C@]43C)[C@@H]12 (stereo partly specified) | -80.1% (active)
Cc1nc2sc(C(=O)Nc3cccc4ncccc34)c(N)c2cc1C(C)O (stereo unspecified) | 44.9%
CC(=O)Oc1c(C)c(C)c2c(c1C)CCC(C)(CC(=O)OCCCCCCCCCCC[P+](c1ccccc1)(c1ccccc1)c1ccccc1)O2 (stereo unspecified) | -55.7% (active)
NC(=O)n1c(=O)n(-c2cccc(C(F)(F)F)c2)c(=O)c2cc(-c3ccc(F)cc3F)ccc21 | -8.88% (active)
CCN1CCN(c2ccc(NC(=O)Nc3ccc4c(ccn4-c4ccnc(C(=O)NC)c4)c3)cc2C(F)(F)F)CC1 | 65.9%
OCCN1CCN(c2cc(-c3cccc(OC(F)(F)F)c3)nc3ccc(N4CCCC4)cc23)CC1 | 16.6%
Cc1cnc(C(=O)Nc2nc3ccc(S(=O)(=O)Nc4ccc(C(C)(C)C)cc4)cc3[nH]2)cn1 | -11.4% (active)
COc1ccc(CCn2cnn3c(=O)c4ccccc4nc3c2=O)cc1OC | 93.5% and 94.3%
COC1=CC(=O)OC(c2ccc(OC)cc2)C1 (stereo unspecified) | 112%
O=C(O)c1cccc2c1Cc1cc([N+](=O)[O-])ccc1-2 | 113%
Nc1c(C(=O)Nc2cccc3ncccc23)sc2nc3c(cc12)CN(Cc1ccccc1)CC3 | 31.4%
CC(C)(O)c1cn(CCCCN2C(=O)C(=O)c3ccccc32)nn1 | 95%
COc1ccccc1-n1cc(C#N)c(N)c1C(=O)c1ccc(Cl)cc1 | 51.6%
O=C1N(Cc2ccccc2Cl)c2ccccc2C12NN=C(c1ccccc1)S2 (stereo unspecified) | 57.2%
